Measured values: PubChem BioAssay AID1159580 (chemical genetic matrix, 2015)
Where “and” joins values, the source holds several entries; their conditions need not be identical. Identical values can stand only once. The campaign covered roughly 5,500 compounds. About 2,000 (36%) were called active. Not shown: some 18% with an inconclusive outcome. Rule as the data show it: active = normalized growth mostly below about 0.91 (no sharp cut-off); inconclusive = no clear call, values can overlap the other calls; inactive = mostly above about 0.92. The list shows a part of the results.

Experiment: chemical genetic growth profiling, strain panel (AID 1159580);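 also: tested at 20 µM; growth read once vehicle control cultures reached saturation at 30 °C; 1 = growth at the plate median or of vehicle wells; lower values mean less growth of the strain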
Conditions: S. cerevisiae deletion strains, growth OD

Measured: normalized growth

NCCc1cnc[nH]1
inactive: locus YAL021C, strain ccr4, hits give low values 1.01 | locus YAL026C, strain drs2, hits give low values 1.01 | locus YAL030W, strain snc1, hits give low values 1.01 | locus YAL040C, strain CLN3, hits give low values 0.978 | locus YBL061C, strain skt5, hits give low values 1.02 | locus YBR009C, strain hhf1, hits give low values 1 | locus YBR021W, strain FUR4, hits give low values 1 | locus YBR023C, strain chs3, hits give low values 1.02 | locus YBR171W, strain sec66, hits give low values 1.03 | locus YBR229C, strain ROT2, hits give low values 1.01 | locus YBR231C, strain swc5, hits give low values 0.976 | locus YBR279W, strain paf1, hits give low values 1.02 | locus YCL011C, strain gbp2, hits give low values 1.03 | locus YCL016C, strain dcc1, hits give low values 1.01 | locus YCL029C, strain bik1, hits give low values 1.01 | locus YCL061C, strain MRC1, hits give low values 1.02 | locus YCL069W, strain vba3, hits give low values 1.01 | locus YCR088W, strain abp1, hits give low values 1.01 | locus YDL005C, strain med2, hits give low values 1.02 | locus YDL035C, strain GPR1, hits give low values 0.988 | locus YDL040C, strain nat1, hits give low values 1.02 | locus YDL074C, strain BRE1, hits give low values 1 | locus YDL101C, strain DUN1, hits give low values 1.01 | locus YDL185W, strain tfp1, hits give low values 1.02 | locus YDL192W, strain arf1, hits give low values 1.03 | locus YDR001C, strain nth1, hits give low values 1.01 | locus YDR069C, strain doa4, hits give low values 0.993 | locus YDR101C, strain arx1, hits give low values 0.997 | locus YDR137W, strain rgp1, hits give low values 1.03 | locus YDR159W, strain sac3, hits give low values 0.995 | locus YDR162C, strain NBP2, hits give low values 0.998 | locus YDR195W, strain ref2 0.994 | locus YDR297W, strain sur2, hits give low values 1.04 | locus YDR318W, strain mcm21, hits give low values 1.02 | locus YDR334W, strain swr1, hits give low values 1.02 | locus YDR335W, strain msn5, hits give low values 1.02 | locus YDR363W, strain ESC2, hits give low values 0.998 | locus YDR388W, hits give low values 1.01 | locus YDR392W, strain spt3, hits give low values 1 | locus YDR502C, strain sam2, hits give low values 1.01 | locus YEL003W, strain gim4, hits give low values 1.03 | locus YEL037C, strain rad23, hits give low values 1.02 | locus YEL061C, strain CIN8 (second series), hits give low values 1.02 | locus YEL061C, strain CIN8, hits give low values 0.995 | locus YER002W, strain NOP16, hits give low values 0.994 | locus YER015W, strain faa2, hits give low values 1.01 | locus YER016W, strain bim1, hits give low values 1 | locus YER110C, hits give low values 1.02 | locus YER111C, strain swi4, hits give low values 1.02 | locus YER155C, strain BEM2 (second series), hits give low values 1.03 | locus YER155C, strain BEM2, hits give low values 1.01 | locus YER167W, strain BCK2, hits give low values 0.989 | locus YFR010W, strain ubp6, hits give low values 1.01 | locus YGL078C, strain dbp3, hits give low values 1.02 | locus YGL086W, strain mad1, hits give low values 1 | locus YGL167C, strain pmr1, hits give low values 1.01 | locus YGL173C, strain kem1, hits give low values 1 | locus YGL227W, strain vid30, hits give low values 1.01 | locus YGL240W, strain doc1, hits give low values 1.01 | locus YGL248W, strain PDE1, hits give low values 1.01 | locus YGL253W, strain hxk2, hits give low values 1.01 | locus YGR078C, strain PAC10, hits give low values 1 and 0.997 | locus YGR135W, strain pre9, hits give low values 1.02 | locus YGR252W, strain gcn5, hits give low values 1.04 | locus YHR013C, strain ard1, hits give low values 1.06 | locus YHR027C, strain rpn1, hits give low values 1.01 | locus YHR030C, strain SLT2, hits give low values 0.985 and 1 | locus YHR079C, strain IRE1 (second series), hits give low values 1.01 | locus YHR079C, strain IRE1, hits give low values 1.03 | locus YHR094C, strain hxt1, hits give low values 1.01 | locus YHR129C, strain ARP1, hits give low values 1.01 | locus YHR142W, strain chs7, hits give low values 1.01 | locus YHR200W, strain rpn10, hits give low values 1.02 | locus YIL066C, strain RNR3, hits give low values 1.01 | locus YIL073C, strain SPO22, hits give low values 1.03 | locus YIL125W, strain kgd1, hits give low values 1.02 | locus YIR030C, strain dcg1, hits give low values 1.01 | locus YJL092W, strain hpr5, hits give low values 1.02 | locus YJL095W, strain BCK1 (second series), hits give low values 1.02 | locus YJL095W, strain BCK1, hits give low values 1.01 and 0.999 | locus YJL115W, strain asf1, hits give low values 1.02 | locus YJL129C, strain trk1, hits give low values 1.03 | locus YJL134W, strain LCB3, hits give low values 0.995 | locus YJL154C, strain vps35, hits give low values 1.03 | locus YJL164C, strain tpk1, hits give low values 1.02 | locus YJL166W, strain qcr8, hits give low values 1.03 | locus YJL168C, strain set2, hits give low values 1.01 | locus YJL187C, strain SWE1 (second series), hits give low values 1 | locus YJL187C, strain SWE1, hits give low values 1.01 | locus YJR043C, strain POL32, hits give low values 1
